The source of these data is PubChem BioAssay (NCI).

Compounds without any hit were thinned out: in the full panel of roughly 83,000, 20% have a hit.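 Cells were grown in 96-well plates and exposed to the test compound at a single concentration for 48 hours; results are reported as percent growth, with values below 10 considered active.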 Values without a mark were called inactive. Activity calls are given as the source filed them.

Common to all, as to experiment: NCI-60 one-dose screen, 48 h (100 = growth as untreated, 0 = no growth, -100 = all killed)
Common to all, as to conditions: 10 µM unless noted

Assay [1] relates to SR leukemia.
Assay [2] relates to RPMI-8226 leukemia.
The test system of assay [3] is OVCAR-8 ovarian.
In assay [4] the test system is OVCAR-5 ovarian.
Assay [5] deals with OVCAR-4 ovarian.
Assay [6] has as its system SK-OV-3 ovarian.
Assay [7] relates to IGROV1 ovarian.
For assay [8], the system named is OVCAR-3 ovarian.
Assay [9] has as its system HS 578T breast.
The test system of assay [10] is NCI/ADR-RES ovarian.

Regarding `COC(=O)c1nc(=S)[nH]c(C(=O)OC)c1C(=O)c1ccc(Cl)c(Cl)c1`, the growth in [1] is 115%; in assay [2] it was 105%; in assay [3], 111%; in assay [4] it was 118%; in [5], 104%; in [6], 107%. Moreover, the growth is 112% in assay [7], 122% in assay [8], 102% in assay [9] and 110% in assay [10].
With `Oc1ccc2c(c1)CCc1ccccc1-2`, the growth is 104% in assay [1]; 105% in [2]; 106% in assay [3]; 92.4% in assay [4]; 90.9% in assay [5]; 105% in assay [6]. Moreover, the growth is 116% in [7], 112% in [8], 96.8% in assay [9] and 114% in assay [10].
Regarding `Cc1cc(C(=C2C=CC(=Nc3ccccc3)C=C2)c2ccc(Nc3ccccc3)cc2)ccc1N`, the growth in [1] is 9.34% (active); in assay [2], 4.29% (active); in assay [3] it was -59.3% (active); in [4] it was -60% (active); in assay [5], -74.2% (active); in assay [6], -64.8% (active). Also, the growth in assay [7] was -26.9% (active); in [8], -93.7% (active); in [10], -46.7% (active).
Regarding `CCCCCC/C=C1\CCC(CN2CCCC2)C1=O` (stereo unspecified), the growth in assay [1] was 43.5%; in assay [2], -12.2% (active); in [3], 106%; in [4], 135%; in assay [5], 109%; in assay [6], 110%. Further, the growth in [7] is 113%; in [8], 103%; in assay [9], 96.3%; in assay [10], 105%.
For `O=C1c2ccccc2C(=O)c2c(O)c(Cl)cc(O)c21`, the growth is 62% in assay [1]; 96.4% in assay [2]; 58.2% in [3]; 92.6% in [4]; 84.3% in assay [5]; 99.5% in assay [6]. The growth is 81.1% in assay [7], -17.9% (active) in assay [8], 106% in [9] and 93.7% in assay [10].
As for `CC1(C)N=c2cc3c(cc2N1c1ccc(Cl)cc1)=Nc1ccccc1N3c1ccc(Cl)cc1`, the growth is -41.9% (active) in assay [1]; -27.5% (active) in assay [2]; 21% in assay [3]; 25.5% in assay [4]; 39.1% in assay [5]; 59.4% in [6]. Besides, the figures for the growth in [8] and in [10] were 35.9% and 20.4%, respectively.
In the case of `CC(C)(C)c1ccc(O)c(-c2ccccc2)c1`, the growth in assay [1] was 57.7%; in assay [2] it was 97.1%; in [3], 107%; in assay [4], 111%; in [5] it was 127%; in assay [6], 114%. Also, the growth is 108% in assay [7], 111% in assay [8] and 106% in assay [10].
Turning to `Nc1cc(-c2ccccc2)ccc1O`, the growth in [1] was 28.7%; in assay [2], -11.7% (active); in assay [3], 62.7%; in [4], 104%; in assay [5], 91.4%; in [6], 113%. In addition, the growth in assay [7] is 115%; in assay [10], 88.4%.
`COC(=O)c1cc([N+](=O)[O-])cc([N+](=O)[O-])c1Cl`: the growth was 30.9% in [1]; 87.1% in assay [2]; 76.1% in assay [3]; 97.9% in assay [4]; 61% in assay [5]; 102% in assay [6]. Besides, the growth in [7] was 95.7%; in assay [8] it was -44.7% (active); in [10], 99.1%.
As for `O=C1C=CC(=O)N1c1ccc(O)cc1`, the growth in [1] was 91.7%; in assay [2], 91.9%; in assay [3], 109%; in assay [4], 105%; in assay [5], 103%; in [6] it was 106%. The values for the growth in assay [8], in [9] and in assay [10] were 119%, 118% and 106%, respectively.
Take `Oc1ccc(Nc2ccc3ccccc3c2)cc1`: the growth in [1] was 50.4%; in assay [2] it was 58.6%; in [3], 59.8%; in assay [4], 71.5%; in assay [5] it was 60.2%; in [6] it was 89.3%. The growth in [7] is 58.1%; in assay [8] it was 69.8%; in assay [9], 87.6%; in assay [10], 41.8%.
With `Cc1ccc(N2C(=O)C=CC2=O)cc1`, the growth in assay [1] was 66%; in assay [2], 98.8%; in assay [3] it was 110%; in [4], 110%; in [5], 107%; in assay [6], 121%. Also, the growth in assay [8] is 118%; in assay [10] it was 104%.
With `S=C(S)OCN1CCOCC1`, the growth in assay [1] is 65.2%; in assay [2], 100%; in [3], 88%; in [4], 97.6%; in [5], 56.5%; in assay [6], 98.9%. For the same compound, the growth is 56.5% in [7], 118% in assay [8] and 96.2% in [10].
On to `CCOC(=O)NC(/C=C/c1ccccc1)NC(=O)OCC`, for which the growth in assay [1] is 103%; in assay [2], 101%; in assay [3], 108%; in assay [4], 108%; in assay [5], 109%; in assay [6], 90.3%. Moreover, the growth in assay [7] is 106%; in assay [8] it was 107%; in assay [9] it was 103%; in assay [10] it was 109%.
For `O=[N+]([O-])c1ccc2c(c1)Cc1ccccc1-2`, the growth is 91.4% in [1]; 121% in [2]; 98.9% in [3]; 91.3% in assay [4]; 97.3% in assay [5]; 112% in assay [6]. Moreover, the growth was 94.7% in assay [7], 103% in [8], 102% in [9] and 99% in [10].
As for `COc1cc(-c2ccc(-[n+]3nc(-c4ccc([N+](=O)[O-])cc4)nn3-c3ccc([N+](=O)[O-])cc3)c(OC)c2)ccc1-[n+]1nc(-c2ccc([N+](=O)[O-])cc2)nn1-c1ccc([N+](=O)[O-])cc1`, the growth in assay [1] was 40.2%; in assay [2], 27.6%; in assay [3], 30.5%; in assay [4], 59.7%; in assay [5], 53.9%; in assay [6] it was 47.1%. The growth is 24.5% in [7], 32% in [8] and 73.4% in [10].
Take `OC(Cc1cc(CC(O)(C(F)(F)F)C(F)(F)F)nc(CC(O)(C(F)(F)F)C(F)(F)F)c1)(C(F)(F)F)C(F)(F)F`: the growth in [1] was 4.85% (active); in [2] it was -7.53% (active); in assay [3], 9.71% (active); in [4], 16.1%; in assay [5] it was 6.38% (active); in assay [6] it was -16.8% (active). Besides, the growth was 20.4% in assay [7], -3.61% (active) in assay [8], 5.53% (active) in assay [9] and 3.76% (active) in assay [10].
As for `c1ccc(-c2cc3cc4ccccc4cn3c2)cc1`, the growth is 67.4% in assay [1]; 66.4% in assay [2]; 85.4% in [3]; 112% in assay [4]; 76.4% in assay [5]; 92.2% in [6]. The growth in assay [7] is 79.7%; in [8], 88.9%; in assay [9], 88.2%; in assay [10] it was 91.7%.
With `CC(=O)N1CC(=O)NC1=S`, the growth in assay [1] is 91.8%; in assay [2] it was 101%; in [3], 103%; in assay [4], 97.1%; in assay [5], 96.5%; in assay [7] it was 105%. Also, the growth is 110% in assay [8] and 102% in assay [9].
For `CC(C)N=C(N)/N=C(\N)Nc1ccc2ccc3ccccc3c2c1`, the growth in assay [1] was -47.3% (active); in [2] it was -26.9% (active); in [3] it was -60.2% (active); in assay [4], -88.5% (active); in assay [5], -56.9% (active); in assay [6], -63.3% (active). Also, the figures for the growth in [7], in assay [8] and in assay [10] were -56.7% (active), -83% (active) and 41.5%, respectively.
Consider `CCCCCCCCCCCC1=NCCCN1CCCC`, for which the growth in assay [1] is 57.6%; in [2], 93.4%; in assay [3], 101%; in assay [4], 93.4%; in assay [5], 101%; in assay [6], 102%. Further, the growth in assay [7] is 105%; in assay [8], 104%; in [9] it was 112%; in assay [10], 96.8%.
For the compound `O=[N+]([O-])C=C(c1ccccc1)c1ccccc1`, the growth is 22.8% in assay [1]; 64.5% in [2]; 92.5% in assay [3]; 83.2% in assay [4]; 79.5% in [5]; 78% in assay [6]. In addition, the growth in assay [7] is 86.5%; in [8], 90.1%; in assay [10] it was 75.5%.
In the case of `CCCOC(=O)c1nc(N(CC2CCCCC2)C(=O)NC)sc1/N=C/c1ccccc1`, the growth in assay [1] was -17.2% (active); in [2], -48.2% (active); in assay [3] it was 29%; in assay [4], 40%; in assay [5], 35.1%; in assay [6], 24.7%. Further, the growth in assay [7] is 19.4%; in [8] it was 4.38% (active); in assay [10], -14% (active).
Turning to `NC(=S)Nc1ccc2c(c1)Cc1ccccc1-2`, the growth in [1] was 84.9%; in assay [2], 62.1%; in [3], 84.5%; in [4] it was 101%; in [5] it was 83.4%; in [6] it was 98.1%. In addition, the growth was 88.3% in assay [7], 98.3% in assay [8], 88.2% in assay [9] and 88.2% in assay [10].
For `O=C1C(=O)c2cc([N+](=O)[O-])ccc2-c2ccccc21`, the growth was -7.48% (active) in assay [1]; -42.1% (active) in assay [2]; -58.6% (active) in assay [3]; -79.2% (active) in assay [4]; -97.6% (active) in [5]; 55.7% in assay [6]. The growth in [7] was -72.5% (active); in [8] it was -94% (active); in assay [10], -74.2% (active).
`O=C(c1ccccc1)C(O)C(Br)(CBr)c1ccccc1` (stereo unspecified): the growth was 59.3% in assay [1]; 73.6% in assay [2]; 93.2% in assay [3]; 99.6% in assay [4]; 90.8% in assay [5]; 114% in assay [6]. Moreover, the growth in assay [7] is 90.9%; in assay [8], 89.7%; in [10] it was 91.6%.
Regarding `CCCCCCCCCCCCSC(=N)N`, the growth was -32.1% (active) in assay [1]; -42.2% (active) in assay [2]; -60.6% (active) in assay [3]; 37.4% in assay [4]; 33.1% in assay [5]; 79% in [6]. Besides, the growth in [7] was -15.2% (active); in assay [8], 14.4%; in assay [9], 92.1%; in [10], 35.6%.
For `N#CC(=C1SCS1)[N+](=O)[O-]`, the growth in assay [1] was 7.48% (active); in [2], 32%; in assay [3] it was 18.9%; in assay [4] it was 47%; in assay [5], 42.6%; in [6], 55%. Also, the growth in assay [7] was 24.5%; in assay [8], 8.46% (active); in assay [10], 20.2%.
As for `S=C=Nc1ccc(N2CCOCC2)cc1`, the growth in assay [1] is 71.2%; in [2], 87.8%; in [3], 102%; in assay [5], 106%; in assay [6], 93%; in assay [7], 96.9%. The growth in assay [8] was 109%; in assay [9] it was 99.3%; in assay [10], 101%.
On to `OC(CSc1ccccc1)CN1CCN(c2ccc(Cl)cc2)CC1` (stereo unspecified), for which the growth in assay [1] was 86.6%; in [2], 81.4%; in [3], 99.6%; in assay [5] it was 92.1%; in [6], 110%; in [7], 114%. The figures for the growth in [8] and in [9] were 121% and 115%, respectively.
On to `Cc1cc(C(N)=O)cc(C)c1C(=O)OCCCl`, for which the growth in [1] was 89.6%; in assay [2] it was 111%; in assay [3], 102%; in assay [5], 103%; in assay [6], 105%; in assay [7], 111%. Also, the values for the growth in assay [8], in assay [9] and in [10] were 99.5%, 97% and 107%, respectively.
